From PubChem BioAssay
Rows were chosen to be rich in hits. Some 1.2% of all compounds tested hit in one or more screens of this group.
TSHR antagonist: human thyrotropin receptor antagonism. hit rate 0.2% among 330,000. TSHR-expressing cells, TSH-stimulated cAMP HTRF, 2 h; stronger effect = lower value. AID 504810. activity change, negative = inhibition, % at 11.5 µM. P16473;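 active = activity change below a set negative limit, meaning inhibition stronger than a set level, cut at about -70% in these data; inconclusive = activity change between two set negative limits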
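Cell-based HTRF cAMP assay; TSHR cells + compound, TSH EC80 (4nM final), 2 h, 37 deg C. Lysis with anti-cAMP cryptate and cAMP-d2, 30 min RT, read 665/620 nm.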
gsp agonist: activates gsp, the McCune-Albright syndrome mutation. gsp mutant cells, cAMP HTRF, 30 min. Potency, µM (top dose mostly 76.9 µM), hits mostly activators. hit rate 0.13% among 340,000; active = well fitted activation curve with a large enough effect; inconclusive = small, poorly fitted or top-dose-only effect, or another doubt; inactive = no such curve, though single readings can be large or run the other way; cell line not stated here;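 also: phosphodiesterase inhibitor Ro 20-1724 added with compounds to block cAMP breakdown; nearly all actives have a fitted effect of over 60% in size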
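Cells stably selected in G418 were plated at 2000/well, grown 16-24 hr, then given compounds in DMSO with the PDE inhibitor […] (300 uM solution added) for 30 min at 37C; cAMP was read by HTRF.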
Mm-Cpn inhibitor: blocks the Methanococcus maripaludis chaperonin Mm-Cpn; hit rate 0.031% among 330,000; purified Mm-Cpn ATPase, ADP Transcreener TR-FRET; Potency, µM (top dose mostly 76.9 µM), hits mostly inhibitors; active = well fitted inhibition curve with a large enough effect; inconclusive = small, poorly fitted or top-dose-only effect; also: nearly all actives have a fitted effect of over 80% in size
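Quantitative HTS used 25 nM Mm-CPN and 10 uM ATP in magnesium/KCl Tris buffer, pH 7.4, with 1 mM DTT. Hydrolysis ran 30 min at 37°C; ADP was read by HTRF.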
gsp antag: gsp mutant antagonism; gsp-mutant cells, cAMP HTRF, 30 min; Potency, µM (top dose mostly 76.9 µM), hits mostly inhibitors; hit rate 0.4% among 340,000; calls by dose curve; cell line not stated here;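 also: intracellular cAMP measured with PDE inhibitor Ro 20-1724 present during compound exposure; nearly all actives have a fitted effect of over 65% in size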
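Cells in G418 medium, seeded 16-24 h, 37C; buffer exchange to DPBS + 1 mM CaCl2, 0.5 mM MgCl2, 0.05% BSA; cpds in DMSO + […] (300 uM stock), 30 min 37C; HTRF cAMP detection.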
uPA generation: cell surface uPA generation inhibition | AID 540303 | Potency, µM (series often up to 38.3 µM), hits mostly inhibitors | cell surface uPA generation assay, qHTS | hit rate 0.31% among 330,000; active = well fitted inhibition curve with a large enough effect; inconclusive = small, poorly fitted or top-dose-only effect; inactive = no such curve, though single readings can be large or run the other way; tested in mouse RAW 264.7 cells; also: nearly all actives have a fitted effect of over 55% in size
CCT modulator: cytosolic chaperonin activity modulation; purified chaperonin ATPase assay, HTRF ADP detection, 30 min; activity change, % (concentration not given with the values), hits read low; hit rate 0.3% among 360,000; AID 651819; in the data active = activity change below about -30%
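ATPase activity: ADP formed was measured by HTRF Transcreener (665/615 nm ratio) after 30 min at 37 deg C with 10 uM ATP. Compounds screened at one 76 uM concentration against 40 or 20 nM TRiC in Tris pH 7.4/KCl/MgCl2/DTT buffer.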
Numbers stand for hits; 0 = inactive; ? = inconclusive; - = not tested or not shown; [ ] = dose if it differs, or a comment.

SMILES | TSHR antagonist | gsp agonist | Mm-Cpn inhibitor | gsp antag | uPA generation | CCT modulator
Cc1cc(C)c2nc(NNC(=O)c3ccc(S(=O)(=O)N4CCCC(C)C4)cc3)sc2c1 (centres undefined) | 0 | 0 | 0 | ? | 5.6µM | 0
CS(=O)(=O)c1nc(-c2ccc(Br)cc2)cc(-c2ccccc2)c1C#N | ? | ? | 0 | 0 | 0 | 0
Cc1cc(OCc2cc(C(=O)N(C)Cc3ccccn3)no2)cc(C)c1Cl | 0 | 0[15.4 µM] | 0 | 0 | 0 | 0
CCOc1ccc(N2C(=O)CC(Sc3nc(C)cc(C)n3)C2=O)cc1 (centres undefined) | 0 | 0 | 0 | 0 | 0 | 0
CCOc1ccc(NC(=O)c2ccc(N3CC4CC(C3)c3cccc(=O)n3C4)c(NC(=O)CCN3CCOCC3)c2)cc1 (centres undefined) | 0 | 0 | 0 | 0 | 0 | 0
CN(C)CCSc1nnc2sc3ccccc3n12 | 0 | ? | 0 | 0 | 0 | 0
O=C1C(=Cc2ccncc2)CCCc2ccccc21 | - | 0 | - | - | - | 0
NC(=O)c1cc(S(=O)(=O)NCc2ccc(F)cc2)cs1 | -132 | ? | 0 | 0 | 0 | 0
CN(C)C(=S)NC(C)(C)C | 0 | 0[15.4 µM] | 45µM | 0 | 0 | 0
COc1ccccc1-c1coc2c(CN3C(C)CCCC3C)c(O)ccc2c1=O (centres undefined) | 0 | 0 | 0 | 0 | 0 | 0
Cc1ccc(S(=O)(=O)Nc2cccc(C(=O)NCc3cccnc3)c2)cc1F | 0 | 0 | 0 | 0 | 3.2µM | 0
COC(=O)c1sccc1NC(=O)c1ccc(C)cc1 | 0 | 0 | 0 | 0 | 0 | 0
Cc1ccccc1S(=O)(=O)Nc1nc2ccccc2nc1Cl | 0 | 11µM | 0 | 0 | 0 | 0
Cn1c(SCc2cccc([N+](=O)[O-])c2)nc2c(c1=O)SCC2 | 0 | 0 | 0 | 35µM | 0 | 0
CCOc1ccc(NC(=O)c2ccccn2)cc1 | 0 | ? | 0 | 0 | 1.58µM | 0
O=C1CC(c2ccc3c(c2)OCCO3)Oc2ccc([N+](=O)[O-])cc21 (centres undefined) | 0 | 0 | 0 | ? | 10µM | 0
CCOC(=O)c1cc(-c2ccc(C)cc2)n(CCC(=O)NCCCOC)c1C | 0 | 0 | 0 | 0 | 0 | 0
CC1(C)CC(N=Cc2c(O)n(Cc3ccc4c(c3)OCO4)c(=O)c3ccccc23)CC(C)(C)N1 | 0 | 0[15.4 µM] | 0 | 0 | 0 | 0
Cn1c(SCC(=O)Nc2ccc(NC(=O)c3ccccc3F)cc2)nnc1-c1ccncc1 | 0 | 0[15.4 µM] | 0 | 50µM | 0 | 0
Cc1ccc(/C=C/c2nc3ccccc3c(=O)n2CCc2ccccc2)cc1 | 0 | 0 | 0 | 0 | 0 | 0
COc1ccc2[nH]c(=O)cc(C(=O)O)c2c1 | 0 | 0[15.4 µM] | 0 | - | 0 | 0
CCC(C)N=CC1=C(O)CC(c2ccccc2)CC1=O (centres undefined) | 0 | 0 | ? | 0 | 0 | 0
CCOc1ccc(NC(=O)c2cnccn2)cc1 | 0 | 0 | 0 | 0 | 0 | 0
Cc1cccc(-n2c3nc(=O)[nH]c(=O)c-3cc3c(C)nn(-c4ccccc4)c32)c1 | 0 | - | 0 | - | - | -
COc1ccc(C(=O)NCC(C)(c2ccccc2)c2ccccc2)cc1S(=O)(=O)N1CCOCC1 | - | 0 | - | 35.5µM | 0 | 0
CCCC1=C(C(=O)OCC)C(c2ccc(OC)c(CSc3ccccn3)c2)C(C#N)=C(N)O1 (centres undefined) | 0 | 0 | 0 | 0 | 0 | 0
CCCCN(CC)C(=O)CSc1nc2c(sc(=S)n2-c2ccc(OCC)cc2)c(=O)[nH]1 | 0 | 0 | 0 | ? | 0 | 0
O=C(Nc1ccccc1C(=O)NC(Cc1ccccc1)C(=O)O)c1ccco1 (centres undefined) | 0 | 0 | 0 | 0 | 0 | 0
Cc1ccc(Cl)cc1NC1=C/C(=N\S(=O)(=O)c2cccs2)c2ccccc2C1=O | -76 | 0 | 0 | 0 | 0 | 0
